Reference: PubChem BioAssay AID488896 (Broad Institute, 2010)
In all, about 320,000 compounds went through this assay and about 3,100 (0.97%) were called active.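 The calls were made as follows: active = mean replicate inhibition of at least 70% and a set share of replicates each scoring 70 or more; inconclusive = meets just one of the two criteria; inactive = fails both criteria.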 The sample as a whole holds a higher share of actives than the screen did.

Target: Scavenger receptor class B member 1 (Mus musculus) (UniProt Q61009)
Sequence (Q61009 whole entry, looked up): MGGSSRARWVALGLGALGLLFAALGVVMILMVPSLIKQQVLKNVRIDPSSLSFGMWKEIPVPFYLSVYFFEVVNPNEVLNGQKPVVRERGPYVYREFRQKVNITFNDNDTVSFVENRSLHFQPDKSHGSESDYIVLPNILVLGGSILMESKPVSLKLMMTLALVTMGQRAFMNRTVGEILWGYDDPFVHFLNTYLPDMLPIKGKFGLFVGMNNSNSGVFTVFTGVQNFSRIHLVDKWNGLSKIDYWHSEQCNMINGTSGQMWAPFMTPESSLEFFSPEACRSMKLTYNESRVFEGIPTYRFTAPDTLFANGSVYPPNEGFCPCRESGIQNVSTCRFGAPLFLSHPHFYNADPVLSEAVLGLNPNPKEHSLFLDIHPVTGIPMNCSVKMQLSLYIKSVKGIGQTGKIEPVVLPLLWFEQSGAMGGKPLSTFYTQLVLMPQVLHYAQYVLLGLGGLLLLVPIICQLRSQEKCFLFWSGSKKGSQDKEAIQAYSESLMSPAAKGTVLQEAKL
Assay: inhibitors of SR-BI mediated HDL lipid uptake, primary screen, ldlA[mSR-BI] cells, fluorescence, single point (AID 488896);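 also: 0% = median of neutral control wells and 100% = median of positive control wells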
Details: ldlA[mSR-BI] CHO cells, DiI-HDL uptake fluorescence, 3 h; at 12.5 µM; active compounds read high

| Structure (SMILES) | inhibition |
| --- | --- |
| CCCCNCCS(=O)(=O)NCc1ccccc1 | -2.76% (inactive) |
| CCOc1ccc(/C=C(/C#N)c2nnc(N3CCOCC3)n2-c2ccccc2)cc1OC | -9.11% (inactive) |
| COc1ccccc1NC(=O)c1ccc(C)s1 | 18% (inactive) |
| COc1cc(NC(=O)COc2ccccc2Cl)ccc1NC(=O)C(C)C | 49.8% (inactive) |
| O=C1CC(C(=O)O)NC(=S)N1 (stereo unspecified) | -3.49% (inactive) |
| O=C1OC(Cc2ccccc2)C(c2ccccc2)C1=O (stereo unspecified) | -5.71% (inactive) |
| Cc1ccc(OC(=O)CCC(=O)Nc2ccc(Br)cc2)cc1 | -15.2% (inactive) |
| CCCn1c(C(O)c2ccc(OCC)cc2)nc2ccccc21 (stereo unspecified) | 14% (inactive) |
| COc1ccc(CC(=O)Nc2nc(-c3ccc(F)c(F)c3)cs2)cc1OC | 29.1% (inactive) |
| COc1ccc(OCC(=O)Nc2ccc(N3CCC(C)CC3)cc2)cc1 | 65.5% (inactive) |
| COc1cccc(C(=O)Nc2cc3c(cc2Br)OCCCO3)c1 | 83.6% (active) |
| CCOc1ccc(Nc2nc(Cl)nc(N3CCN(c4ccc(OC)cc4)CC3)n2)cc1 | 73.8% (active) |
| O=S1(=O)CSCS(=O)(=O)C1 | -19.5% (inactive) |
| CCC1([N+](=O)[O-])COC(c2ccc(C)cc2)OC1 (stereo unspecified) | -12.8% (inactive) |
| COc1ccc(CCNC(=O)c2ccc(NC(=O)CC3SC(N4CCCCC4)=NC3=O)cc2)cc1OC (stereo unspecified) | 66.6% (inactive) |
| COc1ccc(C(=O)Nc2ccc(C3(C#N)CCCC3)cc2)cc1OC | 82% (active) |
| C=C(C)CNc1cc(S(=O)(=O)N2CCOCC2)ccc1Oc1ccccc1 | 10.5% (inactive) |
| Cc1ccc(Nc2nc(N3CCOCC3)nc(N3CCOCC3)n2)cc1Cl | 55% (inactive) |
| Cc1c(NC(=O)c2cc(-c3ccc(Cl)s3)nc3ccccc23)c(=O)n(-c2ccccc2)n1C | 95.8% (active) |

| Structure (SMILES) | inhibition |
| --- | --- |
| CC(C)c1cc(N=O)cc(C(C)C)c1O | -19.1% (inactive) |
| CCCCC(=O)N/N=C(\C)CC(=O)Nc1cc(Cl)ccc1OC | 27.7% (inactive) |
| CN(C)c1ccc(C(=S)N2CCN(C(=S)Nc3ccc(Cl)cc3)CC2)cc1 | 95% (active) |
| O=C(CCCCCCCC(=O)N1CCCCC1)N1CCCCC1 | -7.35% (inactive) |
| CCOc1ccc2nc(NC(=O)c3cc([N+](=O)[O-])ccc3N3CCOCC3)sc2c1 | 78.1% (active) |
| COC[C@@H]1NS(=O)(=O)c2ccc(Br)cc2O[C@H]1c1ccccc1 | 5.43% (inactive) |
| COC(=O)C1=CN(c2ccc(F)c(F)c2)C=C(C(=O)OC)C1c1ccc([N+](=O)[O-])cc1 | 71.8% (active) |
| COc1cc(C(=O)NCC2(c3ccccc3)CCCC2)ccc1OC(C)C | 3.63% (inactive) |
| COc1ccc2[nH]c3c(c2c1)CCN1C(=O)C(CC(=O)NCCc2ccccn2)C[C@H](C(=O)N2CCOCC2)[C@@]31C (stereo partly specified) | -24.1% (inactive) |
| N#C/C(=C\c1ccccc1C(F)(F)F)C(=O)Nc1ccccc1F | -32.2% (inactive) |
| CC1CN(Cc2ccco2)C(=S)N(c2ccccc2)C1=O (stereo unspecified) | -33.1% (inactive) |
| CC(C)CN(C(=O)COC(=O)c1ccc2ccccc2c1)c1c(N)n(Cc2ccccc2)c(=O)[nH]c1=O | 27.1% (inactive) |
| O=C(CNC(=O)c1cccnc1)N/N=C/c1cccnc1 | -11% (inactive) |
| CC(C)(C)c1cc(C(=O)NN)n(Cc2ccc(Cl)cc2Cl)n1 | 80.1% (active) |
| C=CCOC(=O)N1CCC2CC1c1cc(-c3ccc(OC)cc3)ccc12 (stereo unspecified) | -4.14% (inactive) |
| Cc1cc(C(=O)CSc2nc(N)cc(=O)[nH]2)c(C)n1CCc1ccc(Cl)cc1 | 83.8% (active) |
| O=C1OC(Oc2ccc(Br)cc2)(c2ccccc2)c2ccccc21 (stereo unspecified) | 0.981% (inactive) |
| N#CC(Cc1cc2ccccc2n1S(=O)(=O)c1ccccc1)OCc1ccccc1 (stereo unspecified) | 4.98% (inactive) |
| CCCCN1C(=O)/C(=C/C=C2/C=Cc3ccccc3N2CC)SC1=S | 146% (active) |

| Structure (SMILES) | inhibition |
| --- | --- |
| CCOC(=O)N(Cc1ccccc1)C1CC1 | 1.61% (inactive) |
| Cc1ccc(C(=O)Nc2ccc3c(c2)OCCO3)cc1S(=O)(=O)N1CCOCC1 | 50.5% (inactive) |
| CC(C)Sc1nc(N)nc2c1ncn2C1OC(CO)C(O)C1O (stereo unspecified) | -12.5% (inactive) |
| Cc1cc(C)cc(NC(=O)NC2CCN(CC(=O)Nc3cccc(Cl)c3C)CC2)c1 | 74.4% (active) |
| Cc1cc(C)c(C=NNc2nc3c([nH]2)c(=O)n(C)c(=O)n3C)c(C)c1 | -12.4% (inactive) |
| COc1cc(C(=O)NNC(=O)c2ccc(S(=O)(=O)N3CCCCC3)cc2)cc(OC)c1OC | -0.571% (inactive) |
| COc1cccc(C(=O)NCCS(=O)(=O)NCC2CCCO2)c1 (stereo unspecified) | -26.7% (inactive) |
| CC(=O)N1CCc2ccc(N)cc21 | 12.2% (inactive) |
| CCCCN(C(=O)CSCc1ccc(C)cc1)c1c(N)n(Cc2ccccc2)c(=O)[nH]c1=O | 7.84% (inactive) |
| CC(C)C(=O)Nc1cccc(NC(=O)c2ccc([N+](=O)[O-])cc2Cl)c1 | -2.31% (inactive) |
| CCC(=O)Nc1ccc(S(=O)(=O)NCC2CCCO2)cc1 (stereo unspecified) | 16.2% (inactive) |
| COc1ccc(Nc2ncc(F)c(N3CCOCC3)n2)cc1 | 22.2% (inactive) |
| O=C(NCCc1ccc(F)cc1)c1n[nH]c2ccccc12 | 22.1% (inactive) |
| Cc1cccc(CC2(O)C(=O)Nc3ccccc32)n1 (stereo unspecified) | -13% (inactive) |
| COc1ccc(C(CNC(=O)c2cccc(S(=O)(=O)Nc3ccc(Br)cc3)c2)N(C)C)cc1 (stereo unspecified) | -24.3% (inactive) |
| O=C(O)C(=Cc1ccccc1[N+](=O)[O-])c1ccccc1 | 0.653% (inactive) |
| NNC(=O)c1ccc(Cl)cc1Cl | -14.8% (inactive) |
| Cc1ccc(Cn2c(C)c3cnn(CC(=O)NCCN4CCOCC4)c(=O)c3c2C)cc1 | 22.1% (inactive) |
